How the values were obtained:
[1] = test system: Human papillomavirus type 1a protein E7 (residues 44-93); experiment: HPV1a E7 fragment binders on microarrays, primary screen, biochemical, small-molecule microarray, residues 44-93, 635 nm fluorescence (AID 1108); settings: small-molecule microarray binding, fluorescence 635 nm; higher = more signal;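 note: E7 fragment applied at 1 µg/mL in TBST for 1 h at 4 C; score combines spot fluorescence with its signal to noise ratio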
[2] = modulators of HCV replicon luciferase signal, primary screen, HCV replication inhibitor project, Huh7 cells, luciferase reporter (AID 1109); settings: 48 h, higher = more signal;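 note: huh7 hepatoma cells harbouring a luciferase neomycin HCV replicon reporter; luciferase luminescence as measure of HCV replicon replication; test concentration not given here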
[3] = target: Left-right determination factor 2 (Homo sapiens) (UniProt O00292); experiment: LEFTY2 binders on small-molecule microarrays, primary screen, biochemical, small-molecule microarray, 635 nm fluorescence scan (AID 1110); settings: LEFTY2 binding, higher = more signal
Left-right determination factor 2 (Homo sapiens), sequence (O00292 whole entry, looked up): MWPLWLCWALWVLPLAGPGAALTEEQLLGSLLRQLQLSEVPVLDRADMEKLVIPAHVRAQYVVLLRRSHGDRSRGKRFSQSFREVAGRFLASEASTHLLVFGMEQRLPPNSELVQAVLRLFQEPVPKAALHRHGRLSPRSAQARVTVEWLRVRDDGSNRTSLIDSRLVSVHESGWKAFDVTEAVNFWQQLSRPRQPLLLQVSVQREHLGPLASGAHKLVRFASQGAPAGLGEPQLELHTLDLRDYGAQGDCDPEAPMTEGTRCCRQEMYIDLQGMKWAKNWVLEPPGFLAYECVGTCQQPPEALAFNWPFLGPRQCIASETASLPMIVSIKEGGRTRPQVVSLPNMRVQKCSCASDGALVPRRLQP

[4] = target: Calmodulin-1 (Homo sapiens) (UniProt P0DP23); experiment: CALM1 binders on microarrays, EGTA buffer, profiling panel, biochemical, small-molecule microarray, Cy5-labelled CALM1 (AID 1111); settings: Cy5-CALM1 binding fluorescence, higher = more signal;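 note: labelled calmodulin applied in Tris saline Tween buffer holding calcium plus EGTA and DTT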
[5] = target: Calmodulin-1 (Homo sapiens) (UniProt P0DP23); experiment: calcium-bound CALM1 binders on microarrays, profiling panel, artefact control for SMM control-protein annotation, biochemical, small-molecule microarray, Cy5-labelled CALM1, plus calcium (AID 1112); settings: Cy5-CALM1 binding fluorescence, higher = more signal;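 note: score merges spot fluorescence with signal to noise from triplicate slides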
[6] = small-molecule microarray binders of probe aWnt5a, primary screen, biochemical, biotinylated probe, 635/667 nm fluorescence (AID 1113); settings: higher = more signal;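 note: score merges 667 nm fluorescence intensity with signal-to-noise per printed feature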
[7] = small-molecule microarray binders of probe aShh, primary screen, biochemical, biotinylated probe, 635/667 nm fluorescence (AID 1114); settings: higher = more signal;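 note: probe is biotin-labelled aShh protein from a stem cell growth factor screen; measures binding of labelled protein to compounds printed on the slide; score merges feature fluorescence at 667 nm with signal-to-noise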
[8] = small-molecule microarray binders of probe aNog, primary screen, biochemical, biotinylated probe, 635/667 nm fluorescence (AID 1115); settings: higher = more signal;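 note: probe is biotinylated aNog protein used at 0.15 µg/mL for 1 h at 4 C; z-score combines 667 nm fluorescence of each spot with its signal to noise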
[9] = target: Torsin-1A-interacting protein 1 (Homo sapiens) (UniProt Q5JTV8); experiment: LAP1 binders from COS7 cell lysate, primary screen, small-molecule microarray, 635/667 nm fluorescence (AID 1116); settings: COS7-hLAP1 lysate binding, 635 nm fluorescence, higher = more signal
Torsin-1A-interacting protein 1 (Homo sapiens), sequence (Q5JTV8 whole entry, looked up): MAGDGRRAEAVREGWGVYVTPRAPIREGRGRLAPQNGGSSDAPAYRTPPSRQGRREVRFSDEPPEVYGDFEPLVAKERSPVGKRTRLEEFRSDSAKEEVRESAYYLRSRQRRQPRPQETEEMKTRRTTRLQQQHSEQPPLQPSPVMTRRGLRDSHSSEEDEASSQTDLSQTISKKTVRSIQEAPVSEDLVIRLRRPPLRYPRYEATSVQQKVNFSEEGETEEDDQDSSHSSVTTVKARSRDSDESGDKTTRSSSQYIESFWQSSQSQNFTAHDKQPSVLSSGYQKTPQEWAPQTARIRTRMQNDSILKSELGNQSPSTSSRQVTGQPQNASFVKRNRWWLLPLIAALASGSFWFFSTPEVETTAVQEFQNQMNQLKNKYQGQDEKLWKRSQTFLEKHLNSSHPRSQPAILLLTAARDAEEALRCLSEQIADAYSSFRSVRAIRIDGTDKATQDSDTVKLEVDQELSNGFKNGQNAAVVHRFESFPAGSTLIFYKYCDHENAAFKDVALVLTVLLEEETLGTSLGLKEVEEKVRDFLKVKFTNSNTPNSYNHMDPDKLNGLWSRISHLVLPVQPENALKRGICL

[10] = target: Alpha-bungarotoxin (Bungarus multicinctus) (UniProt P60615); experiment: alpha-bungarotoxin binders on microarray, profiling panel, artefact control for SMM control protein annotation, biochemical, small-molecule microarray, Alexa647 label, 635/667 nm fluorescence (AID 1117); settings: alpha-BTX-A647 binding fluorescence, higher = more signal
Alpha-bungarotoxin (Bungarus multicinctus), sequence (P60615 whole entry, looked up): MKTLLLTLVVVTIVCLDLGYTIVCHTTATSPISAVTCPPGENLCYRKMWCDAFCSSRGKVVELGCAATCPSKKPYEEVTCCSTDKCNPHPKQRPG

SMILES	composite z-score [1]	z-score [2]	composite z-score [3]	composite z-score [4]	composite z-score [5]	composite z-score [6]	composite z-score [7]	composite z-score [8]	composite z-score [9]	composite z-score [10]
CCCCO[C@H]1C[C@H]2C(Br)=C[C@@]1(CO)C(=O)[C@]21CO1	-0.122	-1.46	0.456	-0.795	-1.33	-0.146	-0.123	-0.278	-0.242	-0.755
COCCOC(=O)N1C(=O)[C@@]2(c3cc(C#CC4=CCCCC4)ccc31)[C@H](c1ccc(O)cc1)N1[C@H](c3ccccc3)[C@H](c3ccccc3)OC(=O)[C@H]1[C@@H]2C(=O)N1CCCCCCC1	1.29	-0.387	0.8	1.11	0.716	-0.0732	0.332	0.512	0.691	1.69
CCOC(=O)C1=CCC(c2cccc3ccccc23)N(S(=O)(=O)c2ccc(C)cc2)C1 (stereo not given)	1.09	-0.874	0.0938	1.47	0.509	0.0763	0.203	0.276	0.871	1.3
CCC(=O)[C@]12O[C@@]3([C@@H]4C(=O)OCC[C@@H]41)N(Cc1ccccc1)C(C)=C(C(=O)OC)[C@@H](c1ccccc1)N3C2=O	-2.88	0.286	0.271	-0.146	-0.0047	-0.16	-0.0653	-0.196	-0.398	-0.621
COc1ccc(-c2ccccc2[C@@H]2N[C@H](C(=O)O)CC[C@H]2C)cc1	0.404	-0.388	0.594	-0.27	-0.699	-0.0222	0.138	0.432	0.583	0.288
CO[C@@H]1COC(=O)[C@H](C)NC(=O)CC=C[C@@H](C)[C@H](OC)COC(=O)[C@H](C)NC(=O)CC=C[C@H]1C	0.0508	-0.0787	0.787	-0.202	-1.26	-0.0684	-0.223	-0.248	0.0309	-0.59
CO[C@H]1COC(=O)[C@H](C)NC(=O)CC=C[C@@H](C)[C@H](NS(=O)(=O)c2ccc(C)cc2)COC(=O)[C@@H](OCc2ccccc2)C=C[C@@H]1C	-0.117	-0.179	0.449	-0.967	-1.02	-0.248	-0.167	-0.173	-0.141	-0.606
COC(=O)[C@H]1[C@@H]2COc3ccccc3[C@H]2N[C@H]1C(=O)OC	-0.339	-0.591	0.362	0.623	-0.266	-0.0161	-0.0626	-0.223	0.0767	0.854
C=C(CCCC)C(=O)CC[C@@H](OC(=O)c1cccnc1)c1cccc(OCCO)c1	-0.0891	-3.58	0.0009	-0.708	-1.47	-0.0213	-0.0977	0.314	0.469	1.76
CN(C)c1ccc(C(O)C2C=CC3C(=O)NC(=O)C3N2Nc2ccc(Cl)cc2Cl)cc1 (stereo not given)	1.36	-0.0428	-1.14	0.615	-0.327	0.0328	0.0993	1.21	0.0689	0.359
CCN1C(C)=C(C(=O)OC)[C@@H](c2ccccc2)N2C(=O)[C@@]3(C(=O)OC)O[C@@]12[C@@H]1C(=O)CCC[C@@H]13	0.0258	-0.216	1.38	-1.2	-1.08	-0.0758	0.0637	-0.43	0.157	-0.954
CN(C)CCCC[C@@H]1NC(=O)[C@@H]2C[C@H](C(=O)NCCCCCNC(=O)CS)[C@H](c3ccc(O)cc3)N2C1=O	0.664	0.873	1.17	0.0884	1.25	-0.124	0.199	0.498	0.761	1.65
CN1C2C=C(c3ccc(CO)cc3)C(C3C(=O)N(C(N)=O)C(=O)C32)C1c1cccs1 (stereo not given)	-0.232	0.374	0.217	0.45	0.47	-0.156	-0.0769	0.408	1.24	-1.09
O=C1O[C@@H](c2ccccc2)[C@@H](c2ccccc2)N2[C@@H](c3ccccc3OCCO)[C@]3(C(=O)Nc4ccc(C#CC5=CCCCC5)cc43)[C@@H](C(=O)O)[C@H]12	0.799	-2.28	0.0802	1.7	0.957	-0.0539	0.13	0.0014	0.612	1.77
CCCNC(=O)[C@@H]1c2ccccc2C(=O)N(Cc2cc(F)cc(C(F)(F)F)c2)[C@H]1c1ccc(CO)cc1	0.0588	-0.901	0.498	1.04	-0.263	0.0079	0.188	-0.154	1.44	1.21
CO[C@H]1COC(=O)[C@H](CCSC)NC(=O)CC=C[C@@H](C)COC(=O)[C@@H](OCc2ccccc2)C=C[C@@H]1C	-0.457	-0.704	1.23	-0.86	-1.6	-0.182	-0.1	-0.541	-0.0258	-0.414
CCN1C(C)=C(C(=O)OC)[C@@H](c2ccccc2)N2C(=O)[C@@]3(C(=O)OC)O[C@@]12[C@@H]1C(=O)N(C)C(=O)[C@@H]13	-0.592	-0.0304	0.72	0.439	-0.686	-0.0882	-0.283	0.372	0.426	1.19

SMILES	composite z-score [1]	z-score [2]	composite z-score [3]	composite z-score [4]	composite z-score [5]	composite z-score [6]	composite z-score [7]	composite z-score [8]	composite z-score [9]	composite z-score [10]
C=CC[C@]1(C(N)=O)N=C(c2ccc(OCCCO)cc2)O[C@H]1c1ccccc1CN=[N+]=[N-]	1.03	-1.33	-1.11	1.91	1.14	-0.124	-0.203	0.165	1.87	1.03
CO[C@H]1COC(=O)CC=C[C@H](C)[C@@H](OC)COC(=O)[C@H](Cc2ccccc2)NC(=O)CC=C[C@@H]1C	-1.64	-0.74	1.12	-1.67	-3.12	-0.144	-0.11	-0.537	-0.272	-1.24
CO[C@@H]1COC(=O)[C@@H]2CCCN2C(=O)CC=C[C@@H](C)[C@H](OC)COC(=O)[C@@H]2CCCN2C(=O)CC=C[C@H]1C	-0.699	0.47	0.402	-1.35	-2.31	-0.156	-0.2	-0.201	-0.233	-1.09
O=C1O[C@@H](c2ccccc2)[C@@H](c2ccccc2)N2[C@@H](c3ccc(O)cc3)[C@]3(C(=O)Nc4ccc(C#CC5(O)CCCCCC5)cc43)[C@@H](C(=O)Nc3nc4ccccc4s3)[C@H]12	-0.423	-0.56	0.494	0.395	0.253	0.245	-0.35	1.15	1.18	1.91
O=C1OCCC/C=C\[C@H]2OC34C=CCN(CCN5CCOCC5)C(=O)[C@H]3N(CCCCCO)C(=O)[C@@H]4C12 (stereo not given in full)	-0.827	-0.953	-1.37	-0.725	-1.26	-0.226	-0.147	-0.356	-0.849	-0.918
C=CC[C@]1(C(=O)O)N=C(c2ccc(OCCCO)cc2)O[C@H]1c1ccccc1N=[N+]=[N-]	-0.914	1.65	-0.753	1.74	0.768	0.055	-0.0243	-0.0069	1.45	0.0298
COCCOC(=O)N1C(=O)[C@@]2(c3cc(C#CCNC(N)=O)ccc31)[C@H](C(=O)N1CCCCCCC1)[C@H]1C(=O)O[C@H](c3ccccc3)[C@H](c3ccccc3)N1[C@@H]2c1ccccc1OCCO	1.32	-2.1	1.09	0.886	0.632	0.193	0.46	0.878	0.845	0.48
CC(C)N1CC=CC23O[C@@H]4/C=C\CCCOC(=O)C4[C@H]2C(=O)N(CCO)[C@@H]3C1=O (stereo not given in full)	-0.526	-0.648	-0.999	-0.428	-0.793	-0.188	-0.0769	-0.0624	2.9	-0.493
Cc1ccc(S[C@]2(C(=O)NC3CC3)CC(=O)N(Cc3cc(C(F)(F)F)cc(C(F)(F)F)c3)[C@@H]2c2ccc(CO)cc2)cc1	0.892	-1.17	0.267	-0.125	-0.493	-0.175	-0.174	-0.491	-0.0118	0.296
COc1ccc([Si](C)(C)[C@@H]2[C@@H](CC(=O)N(CCO)Cc3ccccc3)O[C@]3(C(=O)N(Cc4cccc(N5CCC5=O)c4)c4ccccc43)[C@H]2C)cc1	0.411	-3.81	0.571	-0.0736	-0.322	-0.0718	-0.0709	-0.411	1.28	0.508
COc1cc(Cc2cc3c(c(CCc4ccccc4)n2)[Si](C(C)C)(C(C)C)OC3)cc(OC)c1OC	-0.0207	-2.14	0.131	-0.358	-0.182	-0.156	0.0796	-0.158	-0.214	-0.044
COc1ccc(-c2cc3c(c(-c4ccccc4)n2)[Si](C(C)C)(C(C)C)O[C@H]3c2ccccc2)cn1	0.656	-1.4	-0.152	0.136	-0.265	-0.0512	-0.0626	-0.216	-0.126	0.599
CCCC[C@H]1OB(O)C[C@H]2C1=C(COC)C[C@H]1C(=O)N(Cc3ccccc3)C(=O)[C@H]12	-0.0721	0.202	0.313	0.188	-0.0421	-0.0327	-0.0904	0.0649	0.25	0.526
CC(C)C[C@@H]1NC(=O)[C@H]2C[C@@H](C(=O)NCCCCCC[N+](C)(C)C)[C@@H](c3ccc(O)cc3)N2C1=O	0.183	0.549	-0.29	-0.602	-0.781	-0.229	0.0856	-0.169	0.418	-0.111
COc1ccc(C(O)C2C=CC3C(=O)N(C)C(=O)C3N2N2CCCCC2)cc1OCc1ccccc1 (stereo not given)	1.34	0.421	0.0446	0.747	0.738	0.0391	0.462	1.63	0.68	1.87
NC(=O)NCC#Cc1ccc2c(c1)[C@]1(C(=O)N2)[C@H](C(N)=O)[C@H]2C(=O)O[C@H](c3ccccc3)[C@H](c3ccccc3)N2[C@@H]1c1ccccc1OCCO	1.04	-0.771	0.375	0.425	0.356	-0.124	-0.0793	0.657	0.808	0.45
Cc1ccc([C@@H]2CC=C(C(=O)O)[C@H](c3ccccc3)N2S(=O)(=O)c2ccc(C)cc2)cc1	0.961	0.712	-0.23	2.35	0.535	0.0599	0.374	1.05	1.9	1.79
